High-throughput results as filed in PubChem.
Shown is part of a subset that was picked to be rich in hits.
IDE exosite inh = displaces the probe from the exo-site of human IDE | P14735 | purified IDE, FL-6b probe fluorescence polarization; stronger effect = lower value | z-score at 20 µM | 17,000 compounds, 6.3% hits | AID 1259349;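 active = z-score of -3 or lower, meaning strong loss of probe binding signal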;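 note: His-tagged human IDE residues 42-1019 made in E. coli with 30 nM FL-6b probe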
Target sequence (P14735 42-1019 limits assumed): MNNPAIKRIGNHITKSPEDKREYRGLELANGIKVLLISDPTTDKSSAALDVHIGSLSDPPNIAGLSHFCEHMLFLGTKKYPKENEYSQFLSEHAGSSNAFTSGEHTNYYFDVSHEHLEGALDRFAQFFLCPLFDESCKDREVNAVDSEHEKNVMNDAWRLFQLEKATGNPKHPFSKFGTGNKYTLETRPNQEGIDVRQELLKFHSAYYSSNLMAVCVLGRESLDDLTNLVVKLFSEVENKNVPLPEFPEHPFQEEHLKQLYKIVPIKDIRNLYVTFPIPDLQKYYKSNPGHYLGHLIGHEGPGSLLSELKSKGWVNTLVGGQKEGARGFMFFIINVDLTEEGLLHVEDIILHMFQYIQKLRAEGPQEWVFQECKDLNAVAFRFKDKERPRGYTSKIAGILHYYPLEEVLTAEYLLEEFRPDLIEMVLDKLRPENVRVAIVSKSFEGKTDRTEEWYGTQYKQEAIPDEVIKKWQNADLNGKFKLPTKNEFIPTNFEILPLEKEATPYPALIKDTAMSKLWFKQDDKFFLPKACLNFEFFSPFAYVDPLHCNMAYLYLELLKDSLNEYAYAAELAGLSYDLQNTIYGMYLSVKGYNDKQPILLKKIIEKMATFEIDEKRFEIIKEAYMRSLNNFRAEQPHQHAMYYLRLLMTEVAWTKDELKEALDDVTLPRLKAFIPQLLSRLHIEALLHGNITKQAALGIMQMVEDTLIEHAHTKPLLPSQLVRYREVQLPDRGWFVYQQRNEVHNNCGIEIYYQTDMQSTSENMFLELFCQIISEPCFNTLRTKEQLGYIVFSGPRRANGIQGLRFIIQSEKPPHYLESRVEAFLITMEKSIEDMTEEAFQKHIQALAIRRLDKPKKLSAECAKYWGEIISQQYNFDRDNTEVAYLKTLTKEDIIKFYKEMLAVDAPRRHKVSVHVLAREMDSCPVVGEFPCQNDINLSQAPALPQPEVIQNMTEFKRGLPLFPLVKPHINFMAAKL
Large screens that a line does not name were inactive.

O=C(C1CCOCC1)N1CC(=O)N2[C@H](C1)[C@H](c1ccc(-c3ccccc3F)cc1)[C@@H]2CO	none
O=S(=O)(c1cccs1)N1CCCCN2[C@@H](CO)[C@@H](c3ccc(/C=C/c4ccccc4)cc3)[C@@H]2C1	IDE exosite inh -3.18
C/C=C/c1ccc([C@H]2[C@@H](CO)N(C(=O)C3CC3)[C@H]2CN(C)S(C)(=O)=O)cc1	none
Cc1ccccc1S(=O)(=O)N1CC(=O)N2[C@H](CO)[C@H](c3ccc(C#Cc4ccccc4)cc3)[C@@H]2C1	none
COc1cccc(CN2CCCCN3[C@H](CO)[C@@H](c4ccc(C#Cc5cccnc5)cc4)[C@@H]3C2)c1	none
COc1cccc(C#Cc2ccc([C@@H]3[C@H](CO)N4C(=O)CN(C(=O)Cc5ccccc5)C[C@@H]34)cc2)c1	none
CCS(=O)(=O)N1CCCCN2[C@H](CO)[C@@H](c3ccc(-c4ccccc4C)cc3)[C@H]2C1	none
COc1ccc(-c2ccc([C@@H]3[C@@H](CO)N4C(=O)CN(Cc5ccc(F)cc5)C[C@H]34)cc2)cc1	none
O=C(C1CCOCC1)N1CC(=O)N2[C@H](CO)[C@@H](c3ccc(C#Cc4cccc(F)c4)cc3)[C@@H]2C1	IDE exosite inh -10
CC(C)C#Cc1ccc([C@H]2[C@@H](CO)N3C(=O)CN(C(=O)Cc4cccnc4)C[C@H]23)cc1	none
CC(C)NC(=O)N1CC(=O)N2[C@@H](CO)[C@H](c3ccc(/C=C/c4ccccc4)cc3)[C@@H]2C1	IDE exosite inh -3.4
O=C(Nc1ccccc1)N1CC(=O)N2[C@H](C1)[C@H](c1ccc(C#Cc3cccnc3)cc1)[C@@H]2CO	none
O=C(C[C@@H]1CC[C@@H]2[C@H](COC[C@H](O)CN2Cc2cc(F)cc(F)c2)O1)Nc1nccs1	none
CC(C)N(C[C@H]1[C@H](c2ccccc2)[C@@H](CO)N1S(C)(=O)=O)C(=O)CN(C)C	none
Cc1ccccc1-c1ccc([C@@H]2[C@H](CO)N3CCCCN(S(=O)(=O)Cc4ccccc4)C[C@@H]23)cc1	IDE exosite inh -4.7
CC(=O)N1CC(=O)N2[C@H](C1)[C@H](c1ccc(-c3ccc(C#N)cc3)cc1)[C@@H]2CO	none
CCCC#Cc1ccc([C@@H]2[C@@H](CO)N3CCCCN(S(C)(=O)=O)C[C@H]23)cc1	none
CCS(=O)(=O)N1CCCCN2[C@H](C1)[C@H](c1ccc(-c3ccccc3F)cc1)[C@@H]2CO	none
CCC(=O)N1CCCCN2[C@H](CO)[C@H](c3ccc(/C=C/c4ccccc4)cc3)[C@@H]2C1	IDE exosite inh -7.3
COc1ccccc1NC(=O)N1CC(=O)N2[C@H](CO)[C@H](c3ccc(-c4ccc(F)cc4)cc3)[C@@H]2C1	none
Cc1ccc(-c2ccc([C@H]3[C@@H](CO)N4C(=O)CN(C(=O)c5ccc(F)cc5)C[C@@H]34)cc2)cc1	none
COCC#Cc1ccc([C@H]2[C@H]3CN(C(=O)Nc4cc(F)ccc4F)CC(=O)N3[C@H]2CO)cc1	none
O=C(C1CCOCC1)N1CC(=O)N2[C@@H](CO)[C@H](c3ccc(-c4ccccc4F)cc3)[C@@H]2C1	none
C/C=C/c1ccc(C2[C@H]3CNC[C@@H]2N3Cc2cc(OC)cc(OC)c2)cc1 (some centres not stated)	none
CC(C)C#Cc1ccc([C@H]2[C@@H](CO)N3C(=O)CN(C(=O)C4CCCCC4)C[C@@H]23)cc1	none
COc1cccc(NC(=O)N[C@H]2CC[C@H](CC(=O)N3CCN(C)CC3)O[C@H]2CO)c1	none
O=C(c1cccc(F)c1)N1CC(=O)N2[C@H](CO)[C@@H](c3ccc(-c4ccccc4)cc3)[C@H]2C1	none
Cc1ccc(S(=O)(=O)Nc2ccc3c(c2)C(=O)N(C)[C@@H]2CC[C@H](CC(=O)NCCc4ccncc4)O[C@H]2CO3)cc1	none
O=C(c1ccccn1)N1CC(=O)N2[C@@H](CO)[C@H](c3ccc(C#CCc4ccccc4)cc3)[C@@H]2C1	none
O=C(C1CCOCC1)N1CC2(C1)[C@@H](c1ccccc1)[C@@H](CO)N2Cc1ccccc1F	none
CCCC#Cc1ccc([C@H]2[C@@H](CO)N3C(=O)CN(C(=O)c4ccccn4)C[C@H]23)cc1	none
CS(=O)(=O)N1CCCCN2[C@H](CO)[C@@H](c3ccc(C4=CCCC4)cc3)[C@H]2C1	none
O=C(Cc1ccncc1)N1CC(=O)N2[C@H](C1)[C@@H](c1ccc(Br)cc1)[C@@H]2CO	none
Cc1cccc(S(=O)(=O)N[C@H]2CC[C@H](CCNC(=O)Nc3cc(F)ccc3F)O[C@@H]2CO)c1	none
Cc1ccccc1-c1ccc([C@H]2[C@@H](CO)N3CCCCN(S(C)(=O)=O)C[C@@H]23)cc1	none
OC[C@@H]1[C@H](c2ccc(-c3ccccc3)cc2)[C@@H]2CN(CCC(F)(F)F)CCCCN12	none
O=C(CC1CC1)N1CC(=O)N2[C@H](CO)[C@H](c3ccc(C#Cc4cccc(F)c4)cc3)[C@H]2C1	IDE exosite inh -3.9
Cc1noc(C)c1NC(=O)Nc1ccc2c(c1)C(=O)N([C@@H](C)CO)C[C@@H](C)[C@H](CN(C)Cc1ccc3c(c1)OCO3)OCCCC[C@H](C)O2	none
COc1ccccc1-c1ccc([C@H]2[C@@H](C#N)N(C(=O)CN(C)C)[C@H]2CO)cc1	IDE exosite inh -3.7
COCC(=O)N1CC2(CN(S(C)(=O)=O)C2)c2c(n(C)c3cc(OC)ccc23)[C@H]1CO	none
C[C@@H]1CN([C@@H](C)CO)C(=O)c2ccccc2-c2ccccc2CO[C@@H]1CN(C)Cc1ccc(Oc2ccccc2)cc1	none
COc1ccc(NC(=O)N2CC(=O)N3[C@H](CO)[C@H](c4ccc(/C=C/c5ccccc5)cc4)[C@@H]3C2)cc1	none
CCc1cnc(N2[C@@H](C#N)[C@@H](c3ccc(C#Cc4ccccc4F)cc3)[C@@H]2CO)s1	none
O=C(CC1CC1)N1CC(=O)N2[C@H](C1)[C@@H](c1ccc(C#Cc3cccc(F)c3)cc1)[C@@H]2CO	none
CCC(=O)N1[C@H](CO)[C@H](c2ccccc2)[C@@H]1CN(CC)C(=O)c1ccccc1	none
COc1ccccc1-c1ccccc1[C@H]1[C@@H](C#N)N(C(=O)C2CCC2)[C@@H]1CO	none
CN1C(=O)c2cc(NC(=O)c3cccc(C(F)(F)F)c3)ccc2OC[C@H]2O[C@H](CC(=O)NCCN3CCCC3)CC[C@H]21	none
COc1ccccc1C#Cc1ccc([C@H]2[C@@H](CO)N3CCCCN(S(C)(=O)=O)C[C@@H]23)cc1	IDE exosite inh -10
Cc1ccc(S(=O)(=O)N(C)C[C@H]2OCCCC[C@@H](C)Oc3ccc(NC(=O)c4ccncc4)cc3C(=O)N([C@H](C)CO)C[C@@H]2C)cc1	none
Cc1ccccc1-c1ccc([C@@H]2[C@@H](CO)N3CCCCN(S(=O)(=O)c4ccc(F)cc4)C[C@H]23)cc1	none
OC[C@@H]1[C@H](c2ccc(-c3ccccc3F)cc2)[C@H]2CN(Cc3ccncc3)CCCCN12	none
O=C(c1cccnc1)N1CC(=O)N2[C@H](CO)[C@H](c3ccc(/C=C/c4ccccc4)cc3)[C@H]2C1	IDE exosite inh -16
O=C([C@H]1N[C@H]2c3ccc(/C=C/c4ccccc4)c(=O)n3C[C@H]2[C@@H]1CO)N1CCCCC1	none
COc1ccc(S(=O)(=O)Nc2ccc3c(c2)C(=O)N([C@H](C)CO)C[C@@H](C)[C@@H](CN(C)Cc2ccc(C(F)(F)F)cc2)OCCCC[C@H](C)O3)cc1	none
Cc1cccc(S(=O)(=O)N2C[C@H]3[C@@H](c4ccccc42)[C@H](CO)N3C(=O)c2ccccc2)c1	none
COc1cccc(-c2ccc([C@@H]3[C@@H](CO)N4C(=O)CN(C(=O)C5CCC5)C[C@H]34)cc2)c1	IDE exosite inh -4.3
CCCC#Cc1ccc([C@H]2[C@@H](CO)N3C(=O)CN(C(=O)Cc4cccnc4)C[C@H]23)cc1	none
Cc1ccccc1-c1ccc([C@@H]2[C@H]3CN(S(C)(=O)=O)CCCCN3[C@H]2CO)cc1	IDE exosite inh -5.16
O=C(c1cccc(F)c1)N1CC(=O)N2[C@H](C1)[C@@H](c1ccc(-c3ccccc3)cc1)[C@@H]2CO	IDE exosite inh -3.42
